The values below come from PubChem BioAssay (EPA / NIEHS).

Common to all, as to details: mRNA level, 48 h; actives raise or lower the signal
Read-out in assay [1]: cysteine-aspartic acid protease (CASP8), CASP8 (gene 841)
Kind of assay: LTEA_HepaRG_CASP8: Life Technologies and Expression Analysis (LTEA) Assay for cysteine-aspartic acid protease (CASP8) using HepaRG (AID 2283480). The essentials:
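qRT-PCR readout of CASP8 mRNA, normalized to three housekeeping genes, after 48 h chemical exposure of HepaRG cells; 8-point half-log series, top 100 uM, 0.5% DMSO vehicle. Bidirectional curve fitting against DMSO baseline.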

Read-out in assay [2]: DNA damage-inducible transcript 3 (DDIT3), DDIT3 (gene 1649)
Kind of assay: LTEA_HepaRG_DDIT3: Life Technologies and Expression Analysis (LTEA) Assay for DNA damage-inducible transcript 3 (DDIT3) using HepaRG (AID 2283488). The essentials: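 Cells are human HepaRG liver cells treated for 48 h with eight half-log concentrations up to 100 uM in 0.5% DMSO. Transcript levels come from qRT-PCR normalized to three housekeeping genes, with activity fitted in both directions relative to vehicle.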

Read-out in assay [3]: Early growth response protein 1 (EGR1) transcription factor, EGR1 (gene 1958)
Kind of assay: LTEA_HepaRG_EGR1: Life Technologies and Expression Analysis (LTEA) Assay for Early growth response protein 1 (EGR1) transcription factor using HepaRG (AID 2283490). The essentials:
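HepaRG, 48 h exposure, 8-pt half-log series from 100 uM, 0.5% DMSO vehicle; EGR1 transcript by TaqMan qRT-PCR (Fluidigm array), housekeeping-normalized; bidirectional fit relative to DMSO baseline.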

Read-out in assay [4]: Ezrin (EZR), EZR (gene 7430)
Description: LTEA_HepaRG_EZR: Life Technologies and Expression Analysis (LTEA) Assay for Ezrin (EZR) using HepaRG (AID 2283491). The essentials:
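Read-out is EZR transcript level by qRT-PCR, normalized to three housekeeping genes and fitted bidirectionally against the DMSO control. Human HepaRG cells received test chemicals for 48 h at eight half-log concentrations up to 100 uM in 0.5% DMSO.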

Read-out in assay [5]: Fatty Acid-Binding Protein 1 (FABP1), FABP1 (gene 2168)
Kind of assay: LTEA_HepaRG_FABP1: Life Technologies and Expression Analysis (LTEA) Assay for Fatty Acid-Binding Protein 1 (FABP1) using HepaRG (AID 2283494). An outline of the steps: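 qRT-PCR readout of FABP1 transcript (normalized to three housekeeping genes) after 48 h chemical exposure of HepaRG cells; eight concentrations, half-log steps, max 100 uM, 0.5% DMSO vehicle; gain or loss fitted relative to DMSO baseline.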

Read-out in assay [6]: Glutathione S-Transferase (GSTA2), GSTA2 (gene 2939)
Kind of assay: LTEA_HepaRG_GSTA2: Life Technologies and Expression Analysis (LTEA) Assay for Glutathione S-Transferase (GSTA2) using HepaRG (AID 2283497). An outline of the steps: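 qRT-PCR readout of GSTA2 transcript, normalized to three housekeeping genes, fitted bidirectionally against 0.5% DMSO baseline. Differentiated HepaRG cells received compound for 48 h at 8 concentrations (top 100 uM, half-log steps).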

Read-out in assay [7]: Cytochrome P450 (CYP24A1), CYP24A1 (gene 1591)
Description: LTEA_HepaRG_CYP24A1: Life Technologies and Expression Analysis (LTEA) Assay for Cytochrome P450 (CYP24A1) using HepaRG (AID 2283478). An outline of the steps: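 qRT-PCR read-out: CYP24A1 transcript levels normalized to three housekeeping genes, bidirectional curve fits against 0.5% DMSO baseline. Human HepaRG cells treated 48 h with chemicals at eight concentrations from 100 uM in half-log steps.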

Read-out in assay [8]: Cytochrome P450 (CYP1A2), CYP1A2 (gene 1544)
Kind of assay: LTEA_HepaRG_CYP1A2: Life Technologies and Expression Analysis (LTEA) Assay for Cytochrome P450 (CYP1A2) using HepaRG (AID 2283479). The essentials: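 HepaRG, 48 h exposure, top 100 uM, half-log 8-pt, 0.5% DMSO vehicle, duplicates. Readout: TaqMan qRT-PCR of CYP1A2 mRNA, housekeeping-normalized (ACTB/GAPDH/POLR2A). Gain/loss fit relative to DMSO baseline.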

Read-out in assay [9]: Cytochrome P450 (CYP2B6), CYP2B6 (gene 1555)
Kind of assay: LTEA_HepaRG_CYP2B6: Life Technologies and Expression Analysis (LTEA) Assay for Cytochrome P450 (CYP2B6) using HepaRG (AID 2283481). An outline of the steps: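 Read-out is CYP2B6 mRNA by TaqMan qRT-PCR, normalized to three housekeeping genes and fitted bidirectionally against 0.5% DMSO baseline. Human HepaRG cells received test chemicals for 48 h, top concentration 100 uM, half-log dilutions.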

Read-out in assay [10]: Cytochrome P450 2C19 (Homo sapiens) (UniProt P33261)
Description: LTEA_HepaRG_CYP2C19: Life Technologies and Expression Analysis (LTEA) Assay for CYP2C19 using HepaRG (AID 2283482). An outline of the steps: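 HepaRG, 48 h chemical exposure, 8-pt half-log series from 100 uM in 0.5% DMSO, duplicates. Readout: CYP2C19 mRNA by TaqMan qRT-PCR, housekeeping-normalized. Bidirectional fit vs DMSO baseline; phenobarbital 1mM as induction control.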

Read-out in the next assay: CYP2C9 (gene 1559)
Kind of assay: LTEA_HepaRG_CYP2C9: Life Technologies and Expression Analysis (LTEA) Assay for CYP2C9 using HepaRG (AID 2283484). An outline of the steps: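 HepaRG, 48 h dosing, 8-pt half-log series, top 100 uM, 0.5% DMSO vehicle. Read-out: CYP2C9 transcript by TaqMan qRT-PCR, housekeeping-normalized (ACTB/GAPDH/POLR2A). Gain or loss fitted vs DMSO baseline.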

Read-out in another assay: CYP2E1 (gene 1571)
Description: LTEA_HepaRG_CYP2E1: Life Technologies and Expression Analysis (LTEA) Assay for CYP2E1 using HepaRG (AID 2283485). The essentials:
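Readout is qRT-PCR of CYP2E1 mRNA, normalized to three housekeeping genes and fitted bidirectionally against 0.5% DMSO. HepaRG cells were dosed 48 h at eight concentrations, highest 100 uM with half-log dilutions.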

Read-out in assay [11]: Cytochrome P450 3A4 (Homo sapiens) (UniProt P08684)
Kind of assay: LTEA_HepaRG_CYP3A4: Life Technologies and Expression Analysis (LTEA) Assay for CYP3A4 using HepaRG (AID 2283487). The essentials: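 HepaRG, 48 h exposure, 8-pt CRC from 100 uM (half-log), 0.5% DMSO, duplicates; serum-free induction medium. Readout: CYP3A4 mRNA, qRT-PCR, ACTB/GAPDH/POLR2A normalization. Bidirectional fit vs DMSO.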

Read-out in assay [12]: Cytochrome P450 3A7 (Homo sapiens) (UniProt P24462)
Description: LTEA_HepaRG_CYP3A7: Life Technologies and Expression Analysis (LTEA) Assay for CYP3A7 using HepaRG (AID 2283492). An outline of the steps:
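CYP3A7 transcript levels were read by TaqMan qRT-PCR on Fluidigm arrays after 48 h chemical exposure of human HepaRG cells, with housekeeping-gene normalisation. Eight half-log concentrations up to 100 uM in 0.5% DMSO were tested in duplicate.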

Read-out in a further assay: CYP3A5 (gene 1577)
Kind of assay: LTEA_HepaRG_CYP3A5: Life Technologies and Expression Analysis (LTEA) Assay for CYP3A5 using HepaRG (AID 2283493). An outline of the steps:
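Human HepaRG hepatic cells receive 48 h chemical treatment at eight concentrations (half-log steps from 100 uM) in 0.5% DMSO. Expression of CYP3A5 is quantified by Fluidigm qRT-PCR and normalized to three reference genes.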

Read-out in assay [13]: Cytochrome P450 7A1 (Homo sapiens) (UniProt P22680)
Description: LTEA_HepaRG_CYP7A1: Life Technologies and Expression Analysis (LTEA) Assay for Cytochrome P450 7A1 (CYP7A1) using HepaRG (AID 2283496). The essentials: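 HepaRG, 48 h exposure, 8-pt half-log series from 100 uM, 0.5% DMSO vehicle, duplicates. Readout: TaqMan qRT-PCR mRNA vs three housekeeping genes; bidirectional curve fit against DMSO baseline.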

Read-out in another assay: CYP2C8 (gene 1558)
Kind of assay: LTEA_HepaRG_CYP2C8: Life Technologies and Expression Analysis (LTEA) Assay for CYP2C8 using HepaRG (AID 2283483). The essentials:
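HepaRG (human liver line), 48 h chemical exposure, 8-pt half-log series from 100 uM, 0.5% DMSO vehicle. Readout: CYP2C8 transcript by qRT-PCR, housekeeping-normalized. Bidirectional fit vs DMSO baseline.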

Read-out in assay [14]: Cytochrome P450 4A22 (Homo sapiens) (UniProt Q5TCH4)
Kind of assay: LTEA_HepaRG_CYP4A22: Life Technologies and Expression Analysis (LTEA) Assay for Cytochrome P450 4A22 (CYP4A22) using HepaRG (AID 2283495). The essentials:
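HepaRG, 48 h post-plating -> serum-free induction medium; dosed 48 h, duplicate, 8 conc. (100 uM top, half-log), 0.5% DMSO. Readout: CYP4A22 mRNA by qRT-PCR, ACTB/GAPDH/POLR2A normalization; gain/loss fit relative to DMSO.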

Read-out in assay [15]: Pro-epidermal growth factor (Homo sapiens) (UniProt P01133)
Kind of assay: LTEA_HepaRG_EGF: Life Technologies and Expression Analysis (LTEA) Assay for Epidermal growth factor (EGF) using HepaRG (AID 2283489). An outline of the steps:
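qRT-PCR readout of EGF transcript after 48 h chemical exposure of HepaRG cells; eight concentrations from 100 uM down in half-log steps, duplicate wells, 0.5% DMSO vehicle. Bidirectional curve fitting against DMSO baseline.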

Active and inactive are the calls of the source. Rule for the calls: active = hit-call score of the fitted dose curve at least 0.9, where 1 is the maximum; inactive = score below 0.9.

Sequence of Cytochrome P450 3A7 (Homo sapiens) (P24462 whole entry, looked up): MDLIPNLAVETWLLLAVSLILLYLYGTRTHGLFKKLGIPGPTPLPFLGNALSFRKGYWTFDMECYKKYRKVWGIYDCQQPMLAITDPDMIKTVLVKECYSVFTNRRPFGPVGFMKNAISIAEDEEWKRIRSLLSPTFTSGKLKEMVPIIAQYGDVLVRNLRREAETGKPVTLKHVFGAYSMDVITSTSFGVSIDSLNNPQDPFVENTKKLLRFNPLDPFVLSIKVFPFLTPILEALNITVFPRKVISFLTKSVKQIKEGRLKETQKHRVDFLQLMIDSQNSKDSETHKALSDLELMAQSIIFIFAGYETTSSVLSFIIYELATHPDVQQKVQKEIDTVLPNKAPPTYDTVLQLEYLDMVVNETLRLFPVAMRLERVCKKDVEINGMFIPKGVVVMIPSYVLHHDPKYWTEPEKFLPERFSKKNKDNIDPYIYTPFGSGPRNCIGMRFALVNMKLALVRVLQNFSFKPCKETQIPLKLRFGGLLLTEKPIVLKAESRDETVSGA
Sequence of Cytochrome P450 2C19 (Homo sapiens) (P33261 whole entry, looked up): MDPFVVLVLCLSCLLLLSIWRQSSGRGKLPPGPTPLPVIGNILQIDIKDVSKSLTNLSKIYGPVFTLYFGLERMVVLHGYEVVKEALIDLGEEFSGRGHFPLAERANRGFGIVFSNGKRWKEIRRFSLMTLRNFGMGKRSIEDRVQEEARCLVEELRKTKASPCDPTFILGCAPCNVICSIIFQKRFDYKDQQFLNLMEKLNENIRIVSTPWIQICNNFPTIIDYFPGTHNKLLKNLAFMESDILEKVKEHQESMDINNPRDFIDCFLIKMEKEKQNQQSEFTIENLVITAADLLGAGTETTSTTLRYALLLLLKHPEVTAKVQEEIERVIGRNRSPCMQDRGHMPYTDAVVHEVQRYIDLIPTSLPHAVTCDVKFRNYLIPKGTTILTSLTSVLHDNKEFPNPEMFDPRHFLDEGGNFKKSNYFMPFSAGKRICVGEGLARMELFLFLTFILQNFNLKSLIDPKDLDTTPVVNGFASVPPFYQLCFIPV
Sequence of Cytochrome P450 3A4 (Homo sapiens) (P08684 whole entry, looked up): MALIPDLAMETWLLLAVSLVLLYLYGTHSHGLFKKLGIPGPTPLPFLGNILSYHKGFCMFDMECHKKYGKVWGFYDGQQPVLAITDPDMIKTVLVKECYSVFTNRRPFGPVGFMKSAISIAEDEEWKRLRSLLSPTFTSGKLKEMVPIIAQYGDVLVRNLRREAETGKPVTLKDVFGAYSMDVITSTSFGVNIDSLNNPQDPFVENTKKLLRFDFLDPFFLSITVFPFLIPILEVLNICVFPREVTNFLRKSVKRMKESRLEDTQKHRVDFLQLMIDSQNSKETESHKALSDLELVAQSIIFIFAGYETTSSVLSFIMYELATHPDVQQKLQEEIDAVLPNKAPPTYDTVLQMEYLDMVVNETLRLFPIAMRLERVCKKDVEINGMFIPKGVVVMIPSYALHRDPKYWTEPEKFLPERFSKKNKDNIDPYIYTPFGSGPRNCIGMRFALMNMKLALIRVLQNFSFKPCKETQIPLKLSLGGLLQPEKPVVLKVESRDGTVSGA

Turning to `Cn1cnc2c1c(=O)[nH]c(=O)n2C`, the outcome in assay [1], in assay [2], in assay [3], in [4], in assay [5] and in assay [6] was inactive.

As to `O=C1CCCCC1`, the compound was called inactive (in [7]; in assay [8]; in assay [1]; in assay [9]; in assay [10]; with CYP2C9 (gene 1559)). Further, the outcome (with CYP2E1 (gene 1571); in [11]; in [2]; in assay [3]; in [4]; in assay [12]) was inactive. The outcome (with CYP3A5 (gene 1577); in assay [5]; in [13]; in [6]) was inactive.

As for `CC(=O)[C@@]1(O)CC[C@H]2[C@@H]3CCC4=CC(=O)CC[C@]4(C)[C@H]3CC[C@@]21C`, the call in [1], in assay [2], in assay [3], in assay [4], in assay [5] and in assay [6] was inactive.

Regarding `CC(C)c1cccc(C(C)C)c1NC(=O)NS(=O)(=O)c1cc(C(C)(C)O)co1`, the call (in [7]; in assay [8]; in assay [1]; with CYP2C8 (gene 1558); with CYP2C9 (gene 1559); in assay [2]) was inactive. In addition, the compound was classed as inactive (in assay [3]; in assay [4]; in assay [12]; in the assay with CYP3A5 (gene 1577); in [13]; in assay [6]). The AC50 in assay [9] is 5.18 µM (active); in assay [10], 8.04 µM (active); in assay [11], 3.54 µM (active); in assay [5], 43.1 µM (active); in [14], 31.6 µM (active).

Turning to `COC(=O)CCCC(=O)OC`, the compound was called inactive (in assay [7]; in [8]; in assay [1]; in assay [9]; in [10]; with CYP2C8 (gene 1558)). The result (with CYP2C9 (gene 1559); in assay [11]; in assay [2]; in assay [15]; in assay [3]; in assay [4]) was inactive. In addition, the outcome (in assay [12]; with CYP3A5 (gene 1577); in assay [5]; in assay [13]; in assay [6]) was inactive.

As for `CC(C)COC(=O)CCCCC(=O)OCC(C)C`, the outcome (in [7]; in assay [8]; in assay [1]; in [9]; in assay [10]; in the assay with CYP2C8 (gene 1558)) was inactive. For the same compound, the result (with CYP2C9 (gene 1559); in [11]; in assay [2]; in assay [3]; in assay [4]; in [12]) was inactive. Besides, the compound was called inactive (in the assay with CYP3A5 (gene 1577); in assay [5]; in [13]; in assay [6]).
